Laboratory results: PubChem BioAssay
The source made the active and inactive calls.

Assay: probe aCHRDL2 binding to arrayed compounds – biochemical, biotinylated probe, 635/667 nm fluorescence, primary screen (AID 1100)
Details: small-molecule microarray, higher = more signal

Structure (SMILES) | composite z-score
COCCOC(=O)N1C(=O)[C@@]2(c3cc(C#CCCO)ccc31)[C@H](C(=O)N1CCN(c3ncccn3)CC1)[C@H]1C(=O)O[C@H](c3ccccc3)[C@H](c3ccccc3)N1[C@@H]2c1ccccc1OCCO | -0.0474
CS(=O)(=O)CCOC(=O)C1=CC(CCCO)=CC(c2ccc(CN3CCCC3)cc2)N(Cc2cc3c(cc2Br)OCO3)C=C1C(=O)OCCS(C)(=O)=O (stereo not drawn) | 0.555
CCOC(=O)[C@H]1CC=C2CC1C(=O)N1CCC[C@@H]1[C@@H]2O[Si](C)(C)C(C)(C)C (stereo partly drawn) | -1.04
COC(=O)[C@@]1(Cc2ccccc2)[C@H]2c3cc(C(=O)N4CCCC4)n(Cc4cccc5ccccc45)c3C[C@H]2CN1C(=O)c1ccccc1 | 1.44
CC(C)(C)OC(=O)CC[C@]1(C(=O)NCC(O)CO)COC(c2ccc(OCCCO)cc2)=N1 (stereo partly drawn) | 0.788
CCc1oc(CC[C@@H](CO)NC(=O)NCCn2cc(C3(O)CCCCC3)nn2)c(C(=O)OC)c1C(=O)OC | -0.402
COCCOC(=O)N1C(=O)[C@@]2(c3cc(C#Cc4ccc(OC)cc4)ccc31)[C@H](C(=O)N1CCCCCCC1)[C@H]1C(=O)O[C@H](c3ccccc3)[C@H](c3ccccc3)N1[C@@H]2c1ccc(OCCO)cc1 | 1.45
O=C(NCc1ccccc1)[C@@H]1c2ccccc2C(=O)N(CC23CC4CC(CC(C4)C2)C3)[C@H]1c1ccc(CO)cc1 | -0.524
COC(=O)[C@@]1(Cc2ccc(OC)cc2)[C@H]2c3cc(C(=O)N(C)C)n(Cc4cccc5ccccc45)c3C[C@H]2CN1C(=O)c1ccccc1 | 0.771
COc1ccc(C(O)C2C=CC3C(=O)N(c4ccccc4)C(=O)C3N2Nc2ccccc2F)cc1OCc1ccccc1 (stereo not drawn) | 1.08
COc1ccc(CCNC(=O)[C@@]2(C)c3ccccc3C(=O)N(Cc3cc(F)cc(C(F)(F)F)c3)[C@H]2c2ccc(CO)cc2)cc1 | 0.875
O=C1OCCC/C=C\[C@H]2OC34C=CCN(CCN5CCOCC5)C(=O)[C@H]3N(CCCO)C(=O)[C@@H]4C12 (stereo partly drawn) | 0.0663
COc1cc2c(cc1OC)CN(C(=O)[C@H]1[C@@H]3C(=O)O[C@@H](c4ccccc4)[C@@H](c4ccccc4)N3[C@@H](c3ccc(O)cc3)[C@]13C(=O)Nc1ccc(C#CC4=CCCCC4)cc13)CC2 | 0.785
C=CC[C@]12N=C(c3ccc(OCCCO)cc3)O[C@H]1c1ccccc1N(Cc1ccccc1)C2=O | 1.37
CN1C(=O)C2C=CC(C(O)c3ccccc3)N(Nc3ccccc3)C2C1=O (stereo not drawn) | 1.13
COc1ccc([C@H]2C[C@H]3C(Br)=C[C@@H]2C(=O)[C@]32CO2)cc1 | -0.193
CC(C)C(CO)N1C(=O)[C@@H]2[C@H]3C(=O)OCC=C[C@H]3OC23C=CCN(C(C)C)C(=O)[C@@H]13 (stereo partly drawn) | -0.25
CCCCCN1CC=CC23O[C@@H]4/C=C\CCCOC(=O)C4[C@H]2C(=O)N(CCCO)[C@@H]3C1=O (stereo partly drawn) | 0.062
CCCC[C@@H]1C[C@H]1[C@@H](NC(=O)c1ccco1)c1ccc(C(=O)OC)cc1 | 0.838
C=CCOC(=O)[C@H]1[C@@H]2C(=O)O[C@@H](c3ccccc3)[C@@H](c3ccccc3)N2[C@@H](c2ccc(OCCOC(=O)[C@@H]3C[C@@H]4C(=O)N[C@@H](CCCCN(C)C)C(=O)N4[C@@H]3c3ccc(O)cc3)cc2)[C@]12C(=O)Nc1ccc(I)cc12 | -0.0178
CN1C(=O)[C@]2(Cc3ccccc3)N=C(c3ccc(OCCCO)cc3)O[C@@H]2c2ccccc21 | 0.913
CN(C)CCCNC(=O)[C@@]1(c2ccc([N+](=O)[O-])cc2)CC(=O)N(C2CCCCC2)[C@@H]1c1ccc(CO)cc1I | 0.736
COCC(=C=CC[C@@H](O)c1ccccc1OCCO)C[C@@H](O)c1cc(Cl)cc(Cl)c1O | -0.607

Assay: change in splice reporter luminescence, either direction, cell-based, HEK293, spliceosome inhibition project, primary screen (AID 1101);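 also: HEK293 cells carrying a splicing-competent luciferase reporter gene; test concentration not given here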
Details: HEK293 splicing luciferase reporter, 24 h, higher = more signal, called active from +8 up or from −8 down

Structure (SMILES) | z-score
Cc1ccc(S[C@]2(C(=O)NCCN3CCOCC3)CC(=O)N(Cc3ccccc3Cl)[C@@H]2c2ccc(CO)cc2)cc1 | -1.38 (inactive)
C[C@@]1([C@@H](NC(=O)c2ccccc2)c2ccc(-c3ccccc3)cc2)C[C@H]1C1CCCCC1 | 0.665 (inactive)
COc1ccc(COC2OC[C@]3(C)[C@H]4C5=C(CN3C(=O)OC(C)(C)C)[C@H](C)C(CO)C(CO)C5CC[C@@H]24)cc1 (stereo partly drawn) | -0.807 (inactive)
C=C(/C(=C/C[C@@H](OC(C)=O)c1ccc(OCCO)cc1)c1cnc2ccccc2c1)C(C)C | -0.837 (inactive)
C=CCOC(=O)[C@@H]1[C@H]2C(=O)O[C@H](c3ccccc3)[C@H](c3ccccc3)N2[C@H](c2ccc(OCCOC(=O)[C@@H]3C[C@@H]4C(=O)N[C@@H](Cc5ccccc5)C(=O)N4[C@@H]3c3ccc(O)cc3)cc2)[C@@]12C(=O)Nc1ccc(I)cc12 | -1.17 (inactive)
CCCCCC1=C2CNC(CCC)(C(=O)OC)C=C2C(C)C1=O (stereo not drawn) | 2.6 (inactive)
C=C(C)C1C(=C)CN([C@H](CO)c2ccccc2)C1=O (stereo partly drawn) | -0.622 (inactive)
O=C1C2C=CC(C(O)c3ccc(F)cc3)N(Nc3ccccc3F)C2C(=O)N1c1ccccc1 (stereo not drawn) | 1.34 (inactive)
CCOc1cc(C(O)C2C=CC3C(=O)N(c4ccccc4)C(=O)C3N2Nc2ccccc2)ccc1O (stereo not drawn) | 0.608 (inactive)
CCCCCN1CC=CC23O[C@@H]4/C=C\CCCOC(=O)C4[C@H]2C(=O)N(C(CO)C(C)C)[C@@H]3C1=O (stereo partly drawn) | -0.455 (inactive)
CC(CO)N1C(=O)[C@@H]2C3C(=O)OCCC/C=C\[C@H]3OC23C=CCN(c2ccc4ccccc4c2)C(=O)[C@@H]13 (stereo partly drawn) | -0.317 (inactive)
COCCCNC(=O)C1N=C(c2ccc(OCCCO)cc2)N(c2ccccc2)O1 (stereo not drawn) | -0.27 (inactive)
COCCOC(=O)N1C(=O)[C@@]2(c3cc(C#CCCO)ccc31)[C@H](C(=O)N1CCN(c3ncccn3)CC1)[C@H]1C(=O)O[C@H](c3ccccc3)[C@H](c3ccccc3)N1[C@@H]2c1ccccc1OCCO | -0.32 (inactive)
CS(=O)(=O)CCOC(=O)C1=CC(CCCO)=CC(c2ccc(CN3CCCC3)cc2)N(Cc2cc3c(cc2Br)OCO3)C=C1C(=O)OCCS(C)(=O)=O (stereo not drawn) | -0.9 (inactive)
CCOC(=O)[C@H]1CC=C2CC1C(=O)N1CCC[C@@H]1[C@@H]2O[Si](C)(C)C(C)(C)C (stereo partly drawn) | 0.582 (inactive)
COC(=O)[C@@]1(Cc2ccccc2)[C@H]2c3cc(C(=O)N4CCCC4)n(Cc4cccc5ccccc45)c3C[C@H]2CN1C(=O)c1ccccc1 | -1.33 (inactive)
CC(C)(C)OC(=O)CC[C@]1(C(=O)NCC(O)CO)COC(c2ccc(OCCCO)cc2)=N1 (stereo partly drawn) | 0.646 (inactive)
CCc1oc(CC[C@@H](CO)NC(=O)NCCn2cc(C3(O)CCCCC3)nn2)c(C(=O)OC)c1C(=O)OC | -0.0596 (inactive)

Structure (SMILES) | z-score
COCCOC(=O)N1C(=O)[C@@]2(c3cc(C#Cc4ccc(OC)cc4)ccc31)[C@H](C(=O)N1CCCCCCC1)[C@H]1C(=O)O[C@H](c3ccccc3)[C@H](c3ccccc3)N1[C@@H]2c1ccc(OCCO)cc1 | -0.16 (inactive)
O=C(NCc1ccccc1)[C@@H]1c2ccccc2C(=O)N(CC23CC4CC(CC(C4)C2)C3)[C@H]1c1ccc(CO)cc1 | 0.152 (inactive)
COC(=O)[C@@]1(Cc2ccc(OC)cc2)[C@H]2c3cc(C(=O)N(C)C)n(Cc4cccc5ccccc45)c3C[C@H]2CN1C(=O)c1ccccc1 | -3.61 (inactive)
COc1ccc(C(O)C2C=CC3C(=O)N(c4ccccc4)C(=O)C3N2Nc2ccccc2F)cc1OCc1ccccc1 (stereo not drawn) | 0.249 (inactive)
COc1ccc(CCNC(=O)[C@@]2(C)c3ccccc3C(=O)N(Cc3cc(F)cc(C(F)(F)F)c3)[C@H]2c2ccc(CO)cc2)cc1 | -1.23 (inactive)
O=C1OCCC/C=C\[C@H]2OC34C=CCN(CCN5CCOCC5)C(=O)[C@H]3N(CCCO)C(=O)[C@@H]4C12 (stereo partly drawn) | 0.106 (inactive)
COc1cc2c(cc1OC)CN(C(=O)[C@H]1[C@@H]3C(=O)O[C@@H](c4ccccc4)[C@@H](c4ccccc4)N3[C@@H](c3ccc(O)cc3)[C@]13C(=O)Nc1ccc(C#CC4=CCCCC4)cc13)CC2 | -0.58 (inactive)
C=CC[C@]12N=C(c3ccc(OCCCO)cc3)O[C@H]1c1ccccc1N(Cc1ccccc1)C2=O | -0.415 (inactive)
CN1C(=O)C2C=CC(C(O)c3ccccc3)N(Nc3ccccc3)C2C1=O (stereo not drawn) | 1.03 (inactive)
COc1ccc([C@H]2C[C@H]3C(Br)=C[C@@H]2C(=O)[C@]32CO2)cc1 | -0.613 (inactive)
CC(C)C(CO)N1C(=O)[C@@H]2[C@H]3C(=O)OCC=C[C@H]3OC23C=CCN(C(C)C)C(=O)[C@@H]13 (stereo partly drawn) | 0.181 (inactive)
CCCCCN1CC=CC23O[C@@H]4/C=C\CCCOC(=O)C4[C@H]2C(=O)N(CCCO)[C@@H]3C1=O (stereo partly drawn) | 0.308 (inactive)
CCCC[C@@H]1C[C@H]1[C@@H](NC(=O)c1ccco1)c1ccc(C(=O)OC)cc1 | 0.965 (inactive)
C=CCOC(=O)[C@H]1[C@@H]2C(=O)O[C@@H](c3ccccc3)[C@@H](c3ccccc3)N2[C@@H](c2ccc(OCCOC(=O)[C@@H]3C[C@@H]4C(=O)N[C@@H](CCCCN(C)C)C(=O)N4[C@@H]3c3ccc(O)cc3)cc2)[C@]12C(=O)Nc1ccc(I)cc12 | -0.433 (inactive)
CN1C(=O)[C@]2(Cc3ccccc3)N=C(c3ccc(OCCCO)cc3)O[C@@H]2c2ccccc21 | -1.18 (inactive)
CN(C)CCCNC(=O)[C@@]1(c2ccc([N+](=O)[O-])cc2)CC(=O)N(C2CCCCC2)[C@@H]1c1ccc(CO)cc1I | -3.68 (inactive)
COCC(=C=CC[C@@H](O)c1ccccc1OCCO)C[C@@H](O)c1cc(Cl)cc(Cl)c1O | -0.458 (inactive)
